Rows were chosen to be rich in hits. Some 1.8% of all compounds tested hit in one or more screens of this group.
EWS-Fli inh = EWS/Fli transcriptional activity inhibition; A673 NR0B1-luciferase reporter, viability-normalised; inhibition, % at 12.6 µM; hit rate 0.67% among 350,000;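 active = mean inhibition of at least 50% after viability correction, with every replicate also passing that limit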;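 also: firefly luciferase signal divided by Alamar Blue viability fluorescence both relative to DMSO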
RAD52 anneal inh = RAD52 (human) annealing inhibition. inhibition, % at 18.7 µM. recombinant RAD52 DNA annealing, FRET fluorescence. hit rate 0.46% among 360,000;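 active = every replicate showing at least 50% inhibition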
Target sequence (P43351 whole entry, looked up): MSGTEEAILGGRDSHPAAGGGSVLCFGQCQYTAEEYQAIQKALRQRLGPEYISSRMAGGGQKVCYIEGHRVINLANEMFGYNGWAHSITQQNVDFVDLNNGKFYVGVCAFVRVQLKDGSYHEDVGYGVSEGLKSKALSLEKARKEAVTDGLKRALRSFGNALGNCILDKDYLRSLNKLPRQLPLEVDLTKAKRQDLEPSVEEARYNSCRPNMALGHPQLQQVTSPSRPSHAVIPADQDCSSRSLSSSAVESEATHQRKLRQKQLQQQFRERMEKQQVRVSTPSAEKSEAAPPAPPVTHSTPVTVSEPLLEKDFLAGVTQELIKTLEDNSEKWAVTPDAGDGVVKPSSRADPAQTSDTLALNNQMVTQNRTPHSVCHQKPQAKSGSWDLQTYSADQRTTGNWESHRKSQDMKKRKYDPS
RAD54 branch = RAD54 (human) branch migration inhibition; RAD54 Holliday junction branch migration, FAM/BHQ fluorescence; inhibition, % at 10.4 µM; hit rate 0.14% among 360,000; AID 602329;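 active = mean normalized replicate activity at least 40 and at least half of replicates scoring 40 or more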;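 also: 0% = median of neutral control wells and 100% = median of positive control wells; inhibitors cause a drop in the FAM fluorescence signal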
GSIS activator = primary screen for activators of insulin secretion dependent on glucose, INS-1E cells, GLuc reporter luminescence. AID 743287. INS-1E GLuc reporter insulin secretion, 2-3 h. activation, % at 16.6 µM. hit rate 0.61% among 370,000;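 active = lowest replicate activation of at least 40%, so every replicate reaches that level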;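 also: 0% = median of neutral control wells and 100% = median of IBMX positive control wells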
CFTR F508del cor = CFTR F508del correction in bronchial cells | CFBE cells, YFP halide quenching; stimulated with forskolin plus potentiator P3; % fluorescence drop versus neutral controls | activity (quench increase), % at 7.58 µM | hit rate 0.36% among 350,000 | AID 720511;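 active = mean added fluorescence quench of at least 8% versus neutral control, with both replicates also reaching 8%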;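 also: cells transiently co-express mutant CFTR-F508del with the halide-sensitive YFP; corrector assay measuring rescue of mutant channel to the surface after 24 h compound exposure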
LGR2 antag = inhibitors of bursicon-induced Drosophila LGR2 receptor cAMP signaling; HEK293 LGR2, CRE-luciferase, bursicon-stimulated, 4 h; inhibition, % at 9.99 µM; hit rate 0.35% among 380,000;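 active = drop in luminescence signal, shown as inhibition above about 50% in the replicate tests, limit read from the data, passing the limit was not always enough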;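 also: agonist challenge used bursicon conditioned medium at about half maximal strength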
Starred values were filed as active, the others as inactive; x = no result given; ! = repeats disagree.

SMILES | EWS-Fli inh | RAD52 anneal inh | RAD54 branch | GSIS activator | CFTR F508del cor | LGR2 antag
O=C(CN(C(=O)c1csnn1)c1ccccc1)NCc1ccc2c(c1)OCO2 | -8 | -4 | -7 | 15 | 2 | -3
CCCCOc1ccc(C(=O)OCC(=O)Nc2cc(C)on2)cc1 | 7 | -18 | x | 2 | 3 | -1
CCOc1ccc(CCNC(=O)COC(=O)COc2cc(C)cc(C)c2)cc1OCC | 2 | -22 | x | 45* | 2 | -12
COc1ccc(NC(C)=O)c(C)c1 | 0 | -4 | x | -2 | 1 | -15
Cc1cc(NC(=O)c2ccc([N+](=O)[O-])cc2)no1 | -39 | -8 | -5 | 3 | 0 | -3
O=C(c1ccc2c(c1)OCO2)N1CCN(S(=O)(=O)c2ccccc2)CC1 | x | 4 | 5 | 46* | -2 | -4
O=C(/C=C\c1cn(-c2ccccc2)nc1-c1ccccc1)Nc1nccs1 | x | x | x | 47* | x | -16
Fc1ccccc1-c1nc(NCCCN2CCOCC2)c2ccccc2n1 | -2 | -3 | x | 6 | 1 | 6
CC(C)Nc1nc(Nc2ccc(Cl)cc2F)c2sccc2n1 | 18 | -1 | 15 | -14 | 8.6* | -19
CCCCC[C@@H](C)N1C[C@H](COCc2ccccc2)Oc2cc(N3CCC[C@H]3COC)ccc2S1(=O)=O | -1 | -15 | x | -5 | 3 | -14
CC(C)c1ccc2c(c1)CC[C@H]1[C@](C)(CN)CCC[C@]21C | 50 | 1 | 4 | x | -2 | -4
CCOc1ccc(C(=O)NCC(=O)NNC(=O)c2cc(C)oc2C)cc1OCC | 1 | -9 | -2 | -2 | 16* | 6
COc1cc(OC)c(C(=O)NNC(=S)NC2CCCCC2)cc1OC | -7 | -5 | x | 21 | 0 | 8
Cc1nnc(N2C(=O)C(O)=C(C(=O)c3ccco3)C2c2cccc([N+](=O)[O-])c2)s1 (centres undefined) | 6 | -7 | 6 | 48* | 4 | 5
CCCC(=O)NC(NC(=S)Nc1ccc(N=Nc2ccccc2)cc1)C(Cl)(Cl)Cl (centres undefined) | 15 | -11 | -1 | x | 8.6* | x
O=C(Nc1ccc(N2CCN(C(=O)c3ccccc3)CC2)cc1)c1ccc([N+](=O)[O-])o1 | 66* | -9 | x | -43 | -16 | 1
C/C(CC1(O)/C(=N/O)CCc2nonc21)=N\O (centres undefined) | x | x | -14 | x | x | x
CSc1nsc(SCC(=O)Nc2ccc(O)c(C(=O)O)c2)n1 | 12 | -14 | 5 | 40* | 1 | -11
COc1ccc(NC(=O)c2cc(C)on2)cc1 | -57 | -13 | x | 30 | 1 | -38
O=C(NCc1ccccn1)[C@@H]1[C@@H](CO)[C@@H]2Cn3c(cccc3=O)[C@H]1N2CC1CCCCC1 | -1 | 57* | 11 | 30 | 0 | 1
COc1ccccc1C(=O)Nc1ccc(Br)c2cccnc12 | -9 | -12 | -16 | 2 | -1 | -8
CN1c2ccc(Br)cc2[C@@H]2[C@@H](CCN2S(=O)(=O)c2ccccc2F)[C@H]1CO | 0 | -11 | 7 | 10 | 1 | -2
NCC[C@@H]1CC[C@@H](NS(=O)(=O)Cc2ccccc2)[C@@H](CO)O1 | -5 | 1 | 3 | -7 | 0 | 2
CCCCCCSc1cc(-c2nc3cnccn3c2NCCCC)ccc1OC | x | -25 | -13 | 108* | x | 4
COc1cc(NC(=O)c2cnc(N)s2)cc(C(=O)Nc2cccc(C(F)(F)F)c2)c1 | -25 | -7 | 9 | -11 | -2 | -38
SMILES | EWS-Fli inh | RAD52 anneal inh | RAD54 branch | GSIS activator | CFTR F508del cor | LGR2 antag
O=C(Nc1nnc(-c2ccccc2SCc2ccccc2F)s1)Nc1ccccc1F | x | x | 4 | 61* | x | -14
S=c1sc2c(Cl)ncnc2n1-c1ccccc1 | 74* | -10 | 6 | 9 | -5 | 104*
Cc1ccc(CNc2nc(NCc3ccccc3)nc3ccsc23)c(C)c1 | 20 | -14 | -2 | 196* | 2 | 5
COc1cc([C@@H]2c3cc4c(cc3[C@@H](O[C@@H]3O[C@@H]5CO[C@@H](C)O[C@H]5[C@H](O)[C@H]3O)[C@H]3COC(=O)[C@H]23)OCO4)cc(OC)c1O | 54* | -12 | -4 | x | 0 | 25
CCC(=O)Nc1nnc(Sc2ccc(N(C)C)cc2)s1 | x | x | x | 50* | x | 2
CN(C)CCCCOc1ccc(Br)cc1Cl | -2 | -9 | x | 15 | 0 | -7
Cc1ccc(S(=O)(=O)Nc2ccc3c(c2)CC(=O)N([C@H](C)CO)C[C@H](C)[C@@H](CN(C)Cc2ccc(-c4ccccc4)cc2)O3)cc1 | -1 | 67* | 3 | -9 | 1 | 3
Nc1[nH]c(C(=O)c2ccccc2)c(-c2c(F)cccc2F)c1C(=O)c1ccc(Cl)c(Cl)c1 | 5 | -5 | x | 177* | -4 | 3
COc1ccc(NCC(=O)n2c(C)c(C)c3ccccc32)cc1 | 25 | -22 | -2 | -7 | 9.4* | -25
c1ccc(-c2sc3ccccc3c2-c2ccc(OCCN3CCCC3)cc2)cc1 | 45 | -89 | -4 | -2 | 1 | -20
O=C(O)c1ccc(/C=N/n2c(C3CCCCC3)n[nH]c2=S)cc1 | -1 | -1 | 1 | 63* | 4 | 3
COc1cc(/C=C/C(=O)N2CCCN(C(=O)/C=C/c3cc(OC)c(OC)c(OC)c3)CC2)cc(OC)c1OC | x | x | x | 25 | x | 4
O=C(Nc1ccc2ccccc2c1)c1ccccc1O | 26 | -12 | 10 | 8 | -3 | 76*
Cc1ccc(C(=O)N/N=C/c2ccc(-c3cccc(C(F)(F)F)c3)o2)cn1 | 50* | -17 | -3 | x | 5 | x
CCOc1ccc(CN2CCN(CC3=Cc4cccc(OC)c4OC3)CC2CCO)cc1 (centres undefined) | -6 | -8 | x | -4 | x | 9
COc1cccc(-c2nnc(SCC(=O)Nc3cc(C)on3)o2)c1 | x | x | x | 1 | x | -31
O=C1CCC(CCc2nc3ccccc3[nH]2)(c2ccccc2)C(=O)N1 (centres undefined) | -1 | -45 | -10 | 27 | 11* | -1
CC(=O)Nc1ccc(NC(=O)c2nc(S(=O)(=O)Cc3cccc(C)c3)ncc2Cl)cc1 | 61* | -13 | 0 | -3 | 7 | -39
